Source: PubChem
Most compounds without a hit are left out; they make up all but 21% or so of the library.
Pf growth 48h = P. falciparum growth inhibition at 48 hours (one generation). P. falciparum luciferase growth in erythrocytes, 48 h. Potency, µM (highest dose often 28.7 µM), for the others: at the highest dose activity change, negative = inhibition, usual class: inhibitors. 310,000 compounds, 5.9% hits. AID 504832; also: potency is read from the fitted curve at half-maximal effect; % is scaled to controls: 0 for no effect and ±100 for the full control effect
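Here the parasites carry a stable luciferase gene and grow inside erythrocytes in Albumax-based RPMI medium with compound for one erythrocytic cycle. Activity is scored as loss of luminescent signal.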
NS1 inh = influenza NS1 inhibition; Potency, µM (top dose mostly 46.1 µM), for the others: at the highest dose activity, positive = more growth; 270,000 compounds, 0.4% hits; AID 2326; calls by dose curve; also: potency is read from the fitted curve at half-maximal effect; actives are rising curves; nearly all actives have a fitted effect of over 50% in size
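Growth recovery, yeast-based: influenza A NS1 expressed in S. cerevisiae causes slow growth, and suppressors are detected by OD600. The parent strain without NS1 is used as positive control.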
Shiga toxin inh = inhibitors of Shiga toxin in Vero cells. Vero cells, Shiga toxin protein synthesis inhibition reporter. inhibition, % at 38.7 µM. 290,000 compounds, 9.2% hits. AID 2315; in the data active = inhibition mostly above about 28%, no sharp cut-off; inactive = mostly below about 43%; also: 0% is about no effect
Pf growth 96h = P. falciparum growth inhibition at 96 hour, primary screen for plastid delayed-death inhibitors | Potency, µM (titrated, usually from 28.7 µM), without a hit: at the highest dose activity change, negative = inhibition, actives largely listed as inhibitors | AID 504834 | P. falciparum luciferase reporter growth, 96 h | 320,000 compounds, 6.9% hits; also: potency is read from the fitted curve at half-maximal effect; % is scaled to controls: 0 for no effect and ±100 for the full control effect
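Two parasite generations (96 h, 37 C, 5% CO2) of compound exposure in infected erythrocytes (0.05% parasitemia, 2% hematocrit). Luciferase-reporter P. falciparum; decreased luminescence indicates inhibited growth, aimed at apicoplast-acting delayed death.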
SARS PLpro yeast = inhibitors of SARS-CoV papain-like protease in yeast. AID 485353. S. cerevisiae expressing SARS-CoV PLpro, growth rescue. 330,000 compounds, 0.19% hits. Potency, µM (series often up to 32.9 µM), inactives show at the highest dose activity, positive = growth rescue, most hits filed as activators; calls by dose curve; also: potency is read from the fitted curve at half-maximal effect; 0% is about no effect; nearly all actives have a fitted effect of over 55% in size
Cycloheximide cs = counter-screen hit for Shiga toxin inhibitors, cycloheximide; cell reporter, cycloheximide protein synthesis inhibition counterscreen; max response, %; 300,000 compounds, 12% hits; AID 2314; in the data active = max response mostly above about 13%, no sharp cut-off; inactive = mostly below about 14%; also: read at 38.3 µM for the half of the compounds with a filed dose; 0% is about no effect
Numbers without * were called inactive; i = inactive; ? = inconclusive; nt = no result shown; + = active, no number; [ ] = another dose, or the depositor's remark. Unless noted, calls follow the shape of the dose curve; as a rule, active = well fitted inhibition curve with a large enough effect; inconclusive = small, poorly fitted or top-dose-only effect, or another doubt; inactive = no such curve, though single readings can be large or run the other way.

SMILES	Pf growth 48h	NS1 inh	Shiga toxin inh	Pf growth 96h	SARS PLpro yeast	Cycloheximide cs
CC[n+]1c(/C=C/N(C)c2ccccc2)oc2ccc(F)cc21	2.94µM*	2.6%	9.3	?	-5.2%	0.3
COCCn1c(C2CCCCC2)nc2sc3ccccc3c(=O)c2c1=O	1.47µM*	-34.0%	-5.2	0.0%	17.0%	-3.7
Cc1ccccc1NC(=O)NCCc1c[nH]c2ccccc12	20.1%	2.5%	13.5	-3.3%	-5.0%	10.1
N=c1ccn(Cc2ccccc2Cl)cc1	4.65µM*	-4.9%	-3.7	nt	-7.1%	-1.4
Cc1cc(C)c2nc(N(CCCN(C)C)C(=O)c3ccc4c(c3)CCCC4)sc2c1	7.38µM*	nt	nt	?	4.3%	nt
COc1cc(C(=O)OCCCN=C2NS(=O)(=O)c3ccccc32)cc(OC)c1OC	3.5%	-1.3%	-3.8	37.9%	0.9%	-2.5
Nc1ncnc(Nc2ccccc2)n1	-1.9%	nt	nt	17.2%	0.3%	nt
Cc1cccc(C)c1Oc1nc(-c2ccccc2)ncc1S(=O)(=O)c1ccccc1	2.08µM*	-23.9%	-7.9	?	4.7%	-0.5
CCOC(=O)C(C)Oc1c(C(=O)OC)sc2ncccc12 (stereo not given)	?	nt	-10.7	?	2.4%	8.0
O=C(Nn1cnc2ccccc2c1=O)c1ccc(Br)cc1	18.1%	-2.2%	89.7*	?	0.2%	40.8*
CC(=O)NC(=S)Nc1ccc(-c2nc3ccc(C)cc3s2)cc1	112.0%	-3.0%	79.7*	225.2%	2.3%	27.4*
CCC(=O)N1CCN(c2ccccc2NC(=O)Cc2ccc(Cl)cc2)CC1	-23.0%	-28.7%	-6.7	3.4%	4.7%	-2.4
O=C(O)c1ccc(/C=N/Nc2ncc(C(F)(F)F)cc2Cl)cc1	18.2%	-4.0%	10.5	26.3%	0.2%	0.7
O=S(=O)(c1ccc(Cl)cc1)c1cc(Cl)c(Cl)cc1Cl	nt	nt	21.9	nt	nt	-6.2
Cc1ccc(NC(=O)CCC(=O)OCC(=O)c2ccc(Oc3ccc([N+](=O)[O-])cc3)cc2)c(C)c1	2.3%	1.0%	12.7	?	-6.4%	-0.6
O=C(CSc1ncccn1)Nc1ccc2c(c1)OCO2	nt	nt	nt	nt	2.3%	nt
CN(CC(=O)Nc1ccc2c(c1)OCCO2)S(=O)(=O)c1ccc(Br)s1	nt	-17.7%	3.1	13.1µM*	8.3%	24.7*
COc1ccc(CC(=O)Nc2nnc(CC(C)C)s2)cc1S(=O)(=O)N1CCOCC1	?	nt	nt	?	0.8%	nt
COc1cc(/C=C/C(=O)NCCN2CCOCC2)cc(OC)c1OC	-0.8%	20.4%	-23.1	-15.3%	6.6%	1.2
N/C(=N\OC(=O)c1ccccc1F)c1ccc([N+](=O)[O-])cc1	nt	0.6%	39.4	215.0%	-2.5%	30.0*
COc1ccc2c(c1)NC(C)(C)C=C2C	?	nt	-10.4	-18.5%	-3.5%	-1.2
COc1cc(C(=O)N/N=C/c2cccc(Oc3ccccc3)c2)ccc1O	19.7%	-6.8%	7.6	10.7%	-3.1%	9.4
N#CC(c1nc2ccccc2nc1OCCO)S(=O)(=O)c1ccccc1 (stereo not given)	1.1%	3.5%	15.2	10.4%	0.3%	0.3
COc1cc(CC(=O)O)c([N+](=O)[O-])cc1OC	1.8%	7.2%	19.4	26.0%	-0.3%	-3.3
CCC(O)C1CCN(Cc2cn(Cc3ccccc3)nc2-c2cc3ccccc3o2)CC1 (stereo not given)	5.22µM*	1.6%	-9.2	0.0%	0.1%	-4.1
SMILES	Pf growth 48h	NS1 inh	Shiga toxin inh	Pf growth 96h	SARS PLpro yeast	Cycloheximide cs
O=C(N/N=C\c1cc([N+](=O)[O-])ccc1N1CCOCC1)c1ccccn1	21.4%	2.2%	-8.5	?	5.2%	3.1
C/C=C1\COC(C(=O)NCCN2CCOCC2)(C(F)(F)F)C=C1C=C(C)C (stereo not given)	nt	nt	11.3	nt	nt	11.8
COc1cc(CC(=O)N(c2ccccc2)c2nc(C)cs2)cc(OC)c1OC	?	nt	-13.5	?	-4.2%	-1.7
COc1ccc(C)c2sc(NNC(=O)COc3ccccc3)nc12	38.2%	?	-6.2	45.1%	0.5%	-1.6
COC(=O)c1ccc(CSc2nc3ccccc3c(=O)n2Cc2ccco2)o1	?	-37.0%	17.5	-19.0%	-4.1%	15.9*
COc1ccc(NC(=O)CN(C)S(=O)(=O)c2ccc(Br)s2)cc1	-13.9%	10.1%	23.5	-25.4%	1.7%	9.8
CSc1ccccc1NC(=O)Cn1c(-c2cscn2)nc2ccccc21	-18.4%	-36.7%	-2.8	-3.8%	-3.7%	1.0
N/C(=N\OC(=O)C12CC3CC(CC(C3)C1)C2)c1ccncc1	10.4µM*	-2.7%	28.4	?	4.2%	7.2
COc1cc(C(=O)N/N=C/c2cn(Cc3cccc(F)c3)c3ccccc23)ccc1O	-28.4%	7.9%	17.3	1.65µM*	7.4%	4.1
C/C(N)=C(/C#N)C(=O)COC(=O)c1ccccc1Oc1ccccc1	-13.7%	nt	9.2	57.4%	1.4%	3.3
CCOc1ccc2nc(C(C)O)[nH]c2c1 (stereo not given)	5.3%	3.0%	-7.5	nt	1.8%	0.9
Nc1c(Cl)nc(-c2ccccc2)nc1Cl	16.0%	nt	21.0	14.3%	-2.5%	13.8*
Cc1cc(C)n(-c2cc(C(C)(C)C)nc3c(-c4ccc(Cl)cc4)cnn23)n1	?	-52.5%	64.1*	?	-29.5%	29.1*
N[C@@H](CP(=O)(O)O)C(=O)O	nt	-0.3%	nt	nt	nt	nt
CC1CCCCN1S(=O)(=O)c1ccc(C(=O)Nc2sccc2C(N)=O)cc1 (stereo not given)	9.28µM*	-25.4%	60.1*	9.28µM*	-39.2%	55.9*
CC(=O)N1N=C(N)SC1(C)C	3.2%	nt	17.4	37.8%	2.9%	5.0
Cc1cc2c(n1-c1ccc(C(=O)O)cc1)CCCCC2	-3.0%	9.9%	21.9	2.2%	-1.2%	4.2
CCCCCCC(=O)Nc1nc(C)c(-c2csc(Nc3cc(Cl)ccc3C)n2)s1	?	?	1.7	?	-4.1%	-2.2
Cc1ccc(S(=O)(=O)Nc2ccccn2)cc1[N+](=O)[O-]	-0.8%	nt	-5.1	69.0%	-0.9%	-0.6
Cc1cc(OCCN2CCOCC2)ccc1[N+](=O)[O-]	108.5%	4.6%	16.9	-6.4%	7.0%	10.1
Nc1c(O)ccc2c1C(=O)c1ccccc1C2=O	21.4%	-25.7%	33.9	?	-56.0%	11.8*
COc1cccc(-c2nc(-c3ccc(Br)o3)no2)c1	-87.0%	-4.5%	108.0*	i	2.0%	53.7*
Brc1ccc(C2C3=C(Nc4ncnn42)c2ccccc2OC3c2ccncc2)cc1 (stereo not given)	13.1µM*	6.8%	-11.2	nt	3.2%	1.2
